# This is one part of a sample in which hits are shown more often than they occur.
# Pf Dd2 growth: Plasmodium falciparum Dd2 growth inhibition | 120,000 tested, 4.3% active | Potency, µM (series often up to 28.9 µM), for inactives: top-dose activity, negative = inhibition, actives largely listed as inhibitors | P. falciparum Dd2 growth, SYBR Green, 72 h | AID 1347417; active = well fitted inhibition curve with a large enough effect;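 also: plate controls were DMSO vehicle for no effect and reference drug for full effect; nearly all actives have a fitted effect of over 65% in size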
#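 Readout: SYBR Green fluorescence, 485 nm excitation, 535 nm emission, after ~16 h lysis at 37C. Before that, Dd2-infected red cells (2.5% hematocrit) grew 72 h with compound, 29 uM top final concentration.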
# * marks the source's active call; other numbers are inactive results; i = inactive; [ ] = another dose, or the depositor's remark. Potency is read from the fitted curve at half-maximal effect.
SMILES,Pf Dd2 growth
CN(C)C[C@@H]1CN(S(C)(=O)=O)C[C@H]1NC(=O)c1cccs1,31%
COc1cc(Cl)c(C)cc1NC(=O)c1ccc(CN2C(=O)CCn3nc(C)cc32)cc1,-3%
N#Cc1ccc(C(=O)Nc2ccc3ncnc(N4CCCCC4)c3c2)cc1,i
O=C1CCC2(CCN(c3ncc(F)cn3)CC2)CN1CC1CCCO1 (centres undefined),-9%
Cc1cnc(CC2CCCN(C(=O)COc3ccccc3)C2)n1Cc1ccc(F)cc1 (centres undefined),-23%
CCn1cc(S(=O)(=O)N2CCC(N3C(=O)[C@H](OC)[C@@H]3c3ccncc3)CC2)cn1,13%
COc1ccc(NC(=O)N2CCc3c(C(=O)N(C)Cc4ccco4)cccc32)cc1,-15%
O=C(CCS(=O)(=O)c1ccccc1)N[C@H]1[C@@H]2CCO[C@@H]2[C@@H]1C1CCCC1,-5%
O=C1NCCC[C@@H]1NC(=O)[C@@H]1CN(C(=O)c2cccc(F)c2)CCN1C(=O)c1cnccn1,-18%
CN(C)CC(O)c1cc2n(n1)CCCN(C(=O)c1cccc(N(C)C)c1)C2 (centres undefined),3%
CCOCCn1c(=O)n(Cc2cc(OC)ccn2)c2cc(C(=O)O)cnc21,-3%
COc1ccc(-c2cc([C@H]3CN4CC[C@H]3C[C@@H]4CN)n(C)n2)cc1OC,11µM*
FC(F)Oc1ccccc1CN1CCCC(Nc2ccccc2)C1 (centres undefined),i
COC1CCC12CCN(C(=O)c1ccc3cc[nH]c3c1)CC2 (centres undefined),-19%
O=C(C1CC1)N1CC2(CCCN2Cc2cccnc2)Cc2ccccc21 (centres undefined),10µM*
O=C(O)C[C@@H]1CCN(C(=O)c2cccs2)C[C@@H]1CCN1CCN(c2cccc(C(F)(F)F)c2)CC1,-48%
COc1cccc(C(=O)N2CC(=O)N(c3ccc(C)cc3)CC2C)c1OC (centres undefined),-13%
O=C(O)CCC(=O)N1Cc2ccccc2CC2(CCCN2Cc2ccncc2)C1 (centres undefined),4%
CCc1cc(=O)n(CC(=O)Nc2cc(OC)c(OC)c(OC)c2)c(N2CCOCC2)n1,-4%
CC(=O)N1CCC(c2nn(-c3ccc(Cl)cc3)c(=O)[nH]2)CC1,i
Cc1ccc(S(=O)(=O)Nc2ccc(C)n(CC(=O)N3CCOCC3)c2=O)cc1,6%
COc1ccccc1NC(=O)N1CCc2cc(OC)c(OC)cc2C1CNC(=O)CC(C)C (centres undefined),i
O=[S+]([O-])(c1ccccc1)N1CC2(COCCN(c3nccc(C(F)(F)F)n3)C2)C1,21%[44.1 µM]
COc1cccc(CN2CCOC[C@H](O)C2)c1,-24%[44.1 µM]
COc1ccc(C(=O)NCCC2CCN(C(=O)Nc3ccc(C)cc3)CC2)cc1OC,-20%
SMILES,Pf Dd2 growth
COc1ccc(C2C(C(=O)OC(C)(C)C)=C(C)N=C3SC=C(CC(=O)NCC4CC4)N32)cc1OC (centres undefined),-30%
Cn1c(SCC(=O)Nc2nc3ccccc3s2)ncc(C(=O)Nc2ccccc2)c1=O,22%
Cc1ccc(C#N)c(N2CC[C@@H](c3ccc4c(c3)OCO4)[C@H](O)C2)n1,5%
CCc1ccccc1NC(=O)N1C[C@@H](F)C[C@H]1C(=O)N1CCc2ccccc2C1,3.2µM*
Cc1ccc(CNC(=O)c2nnn(Cc3ccc(F)cc3)c2N)cc1,3.2µM*
COc1cc(C)ccc1OCCSc1nc2ccc(NC(=O)c3ccco3)cc2s1,4.5µM*
O=C(N1CCC(NS(=O)(=O)c2ccccc2)CC1)N1CC2CC(C1)[C@H]1CCCC(=O)N1C2 (some centres undefined),i
O=C1CCSc2ccc(S(=O)(=O)Nc3cccc(C(F)(F)F)c3)cc2N1,35%
O=S(=O)(NCC1CCOCC1)c1ccccc1F,18%
CC(C)S(=O)(=O)N1CCC(OC2CCN(Cc3cccnc3)CC2)CC1,20%
CCOc1cc(C(=O)N2CCN(c3cc(-c4cccs4)[nH]n3)CC2)cc(OCC)c1OCC,i
O=C1O[C@@H]2CN(Cc3cnc[nH]3)C[C@@H]2N1CCc1ccc(F)cc1,-22%
Cc1ccc(Cn2c(SCc3ccc(C(=O)NC4CCCCC4)cc3)nc3ccncc32)cc1,11µM*
Cc1ccc(C2Cn3nnc(C(=O)Nc4ccc(Br)cc4)c3CO2)cc1 (centres undefined),8%
CC(C)n1cc(CN2CCC(C3CCN(S(C)(=O)=O)CC3)C2)cn1 (centres undefined),5%
CCc1ccc(N2CC(c3noc(-c4ccco4)n3)CC2=O)cc1 (centres undefined),46%
COc1ccc(-c2cc([C@H]3CN4CC[C@H]3C[C@@H]4COC(=O)NC(C)C)n(C)n2)cc1OC,i
O=C(C1CC1)N1CC(Oc2ccccc2-c2nc(-c3cnccn3)no2)C1,7.9µM*
COc1cc2c(cc1OCc1ccccc1)N(C(=O)[C@@H]1CCCO1)CC21CCN(C)CC1,i
COc1cc(C2C(C(=O)Nc3ccc(Cl)cc3)=C(C)Nc3nc(SC)nn32)cc(OC)c1OC (centres undefined),-5%
COc1ccc2ccc(OCc3nc(C(=O)N4CC(N5CCCCC5)C4)co3)cc2c1,8.9µM*
CCc1cc(=O)n(CC(=O)N2CCN(c3ccccc3F)CC2)c(N2CCOCC2)n1,7.9µM*
CCOC(=O)CCNC(=O)N1[C@@H]2CC[C@H]1CC(NC(=O)c1ccc(F)cc1)C2 (some centres undefined),11%
COc1ccc2ccc(OCc3nc(C(=O)N(C)CC4COCCO4)co3)cc2c1 (centres undefined),i
NCC(=O)N1CCC2(CC1)CN(C(=O)Cc1ccc(Cl)cc1)CCO2,7%
SMILES,Pf Dd2 growth
O=C(c1cccnc1)N1CCC(OC2CCN(Cc3ccccc3)CC2)CC1,-16%
Cc1cccc(OCC(=O)c2ccc3c(c2)N(CC(=O)Nc2ccccc2)C(=O)CO3)c1,-4%
COc1ccc(C(=O)N2CCCC3(C2)C(=NC2CCCCC2)NC(=O)N3c2cc(F)cc(F)c2)cc1 (centres undefined),-10%
COc1ccc(OCc2nc(C(=O)N3CCCC(C(C)(C)O)C3)co2)cc1 (centres undefined),-4%
COc1ccc(-c2cc(-c3cccnc3)c3cncn3c2)cn1,-1%[44.1 µM]
Cc1c(NC(=O)CCc2cc3n(n2)CCNC3)cccc1-c1nncn1C,-3%
O=C(CCc1ccccc1)N1CCC[C@H]1c1nc(-c2ccccc2)no1,16%
CCOc1ccc(CC(=O)N2CCc3cc(OC)c(OC)cc3C2COc2ccc3c(C)cc(=O)oc3c2)cc1 (centres undefined),4µM*
O=C(c1ccc(C2CCCNC2)cc1)N1CCCN(c2ncccn2)CC1 (centres undefined),-2%
Cc1nn(C)c(C)c1CCC(=O)N1CCN(C(=O)N2CC3CC(C2)[C@H]2CCCC(=O)N2C3)CC1 (some centres undefined),-10%
COCC[C@]1(O)CCN(C(=O)c2cccc(S(N)(=O)=O)c2)C[C@H]1C,1%
CC(C)(C)OC(=O)N1CCC(c2c(C(=O)NCc3ccccc3)cnn2-c2ccccc2)CC1,i
Cc1ccc(S(=O)(=O)N2CCC(OC3CCN(Cc4ccccc4)CC3)CC2)cc1C,0.89µM*
COC(=O)c1ccccc1NC(=O)c1cc(CN2CCCC2)on1,i[5.79 µM]
CCC(=O)N1[C@H]2CC[C@@H]1c1cnc(-c3ccc(F)cc3)nc1C2,-15%

# Source: PubChem BioAssay
